Data reported in PubChem BioAssay.
For part of these data: Entries with a potency or affinity are not part of this list. This is one part of the list. Active and inactive are the calls of the source.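 Rule for the calls, unless noted: active = fluorescence ratio normalized to control raised more than 50% in primary screen plus both repeat runs; inactive = the rest.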

How the values were obtained:
[1] = system: TRPC4 beta (transient receptor potential cation channel C4), mouse; experiment: activators of mouse TRPC4 channel, confirmation, cell-based, Fluo4 calcium, HEK293 TRPC4beta/mu-opioid, duplicates, 10 µM (AID 2426); settings: Fluo4 calcium fluorescence, at 10 µM; hits give high values
[2] = system: transient receptor potential cation channel C4 beta (TRPC4), mouse; experiment: activators of mouse TRPC4 channel, confirmation, cell-based, second round, Fluo4, HEK293 TRPC4beta/mu-opioid, 1 µM (AID 2461;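 active = primary screen active and over 50% activation in each of two duplicate runs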); settings: Fluo4 calcium fluorescence, at 1 µM; hits give high values
[3] = system: TRPC4 (transient receptor potential cation channel C4 beta), mouse; experiment: positive allosteric modulators of mouse TRPC4, confirmation, cell-based, second round, Fluo-4, HEK293 TRPC4beta/mu-opioid, 1 µM (AID 2554;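 active = primary screen hit whose fluorescence ratio, in both repeats, exceeds the weak agonist control mean by 3 SD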); settings: DAMGO EC20, Fluo-4 calcium flux, at 1 µM; hits give high values
[4] = system: TRPC4 beta (transient receptor potential cation channel C4), mouse; experiment: positive allosteric modulators of mouse TRPC4, confirmation, cell-based, Fluo-4, HEK293 TRPC4beta/mu-opioid (AID 2555;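 active = primary screen hit whose calcium fluorescence ratio, in both repeats, exceeds the weak agonist control mean by 3 SD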); settings: DAMGO EC20, Fluo-4 calcium flux, at 10 µM; hits give high values
[5] = target: Short transient receptor potential channel 4 (Mus musculus) (UniProt Q9QUQ5); experiment: inhibitors of mouse TRPC4 channel, confirmation, cell-based, Fluo4, HEK293 TRPC4beta/mu-opioid (AID 2636;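 active = calcium signal cut by more than 3 SD below the full-agonist control yet still positive, in both repeats and the earlier primary screen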); settings: DAMGO, Fluo4 calcium flux, at 10 µM; hits give high values
Short transient receptor potential channel 4 (Mus musculus), sequence (Q9QUQ5 whole entry, looked up): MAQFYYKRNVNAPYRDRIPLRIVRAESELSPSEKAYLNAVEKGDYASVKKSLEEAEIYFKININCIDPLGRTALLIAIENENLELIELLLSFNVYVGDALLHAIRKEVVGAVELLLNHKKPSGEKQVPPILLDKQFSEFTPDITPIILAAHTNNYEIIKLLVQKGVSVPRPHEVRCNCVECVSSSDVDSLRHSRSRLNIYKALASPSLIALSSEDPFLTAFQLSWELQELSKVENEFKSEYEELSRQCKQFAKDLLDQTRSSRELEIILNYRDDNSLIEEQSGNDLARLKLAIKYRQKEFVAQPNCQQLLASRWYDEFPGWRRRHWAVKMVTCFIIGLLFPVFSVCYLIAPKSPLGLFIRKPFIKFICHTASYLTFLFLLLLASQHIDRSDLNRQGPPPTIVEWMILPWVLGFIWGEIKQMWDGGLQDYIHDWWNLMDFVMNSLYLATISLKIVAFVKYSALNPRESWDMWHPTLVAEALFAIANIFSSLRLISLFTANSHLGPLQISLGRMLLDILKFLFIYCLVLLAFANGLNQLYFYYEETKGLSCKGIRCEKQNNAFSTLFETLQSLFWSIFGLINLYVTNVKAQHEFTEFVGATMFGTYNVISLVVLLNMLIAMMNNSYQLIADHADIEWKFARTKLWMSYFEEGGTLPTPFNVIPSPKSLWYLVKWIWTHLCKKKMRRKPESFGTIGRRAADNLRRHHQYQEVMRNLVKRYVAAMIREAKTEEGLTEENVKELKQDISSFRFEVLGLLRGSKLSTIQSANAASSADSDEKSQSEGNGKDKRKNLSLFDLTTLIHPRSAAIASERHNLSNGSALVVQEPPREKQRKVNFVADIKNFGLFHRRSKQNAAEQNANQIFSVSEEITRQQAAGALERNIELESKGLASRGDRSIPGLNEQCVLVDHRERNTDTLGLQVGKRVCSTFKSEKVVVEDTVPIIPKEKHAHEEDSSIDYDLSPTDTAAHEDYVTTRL

[6] = target: Short transient receptor potential channel 4 (Mus musculus) (UniProt Q9QUQ5); experiment: inhibitors of mouse TRPC4 channel, confirmation, cell-based, second round, Fluo4, HEK293 TRPC4beta/mu-opioid, 1 µM (AID 2637;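 active = calcium signal ratio cut to more than 3 SD under the fully stimulated control mean yet still positive, in both repeats and the primary screen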); settings: Fluo4 calcium flux, DAMGO, at 1 µM; hits give high values
[7] = target: Short transient receptor potential channel 4 (Mus musculus) (UniProt Q9QUQ5); experiment: mouse TRPC4 channel activators, dose response, cell-based, HEK293 TRPC4/mu-opioid, Fluo-4 calcium (AID 434937;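 active = primary screen activator hit with a dose response curve and TRPC4 channel activation at any tested dose; inactive = no activation, no dose response, or not a primary hit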)
[8] = target: Short transient receptor potential channel 4 (Mus musculus) (UniProt Q9QUQ5); experiment: TRPC4 positive allosteric modulators, dose response, cell-based, HEK293 TRPC4/mu-opioid, Fluo-4 calcium, EC20 DAMGO (AID 434941;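 active = earlier screen potentiator hit that boosts the TRPC4 ion channel at some dose, with a dose response; inactive = no potentiation, no dose response, or not a prior hit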;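 note: calcium entry triggered by an EC20 dose of DAMGO at the co-expressed mu-opioid receptor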)
[9] = target: Short transient receptor potential channel 4 (Mus musculus) (UniProt Q9QUQ5); experiment: mouse TRPC4 channel inhibitors, dose response, cell-based, HEK293 TRPC4/mu-opioid, Fluo-4 calcium (AID 434942;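 active = primary screen inhibitor hit that blocks the TRPC4 channel at some tested dose, yielding a dose curve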)
[10] = target: Short transient receptor potential channel 6 (Mus musculus) (UniProt Q61143); experiment: inhibition of mouse TRPC6 channel, confirmation, selectivity assay for TRPC4 inhibitor project, cell-based, HEK293, membrane potential dye, duplicate (AID 434948;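 active = active in primary screen and both duplicates, each dropping signal beyond three positive-control SD with fluorescence still positive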); settings: HEK293 TRPC6, membrane potential dye fluorescence, at 10 µM; inhibition: hits give high values, stimulated with maximal-effect acetylcholine unless noted; outcome: stimulated with maximal-effect acetylcholine unless noted
Short transient receptor potential channel 6 (Mus musculus), sequence (Q61143 whole entry, looked up): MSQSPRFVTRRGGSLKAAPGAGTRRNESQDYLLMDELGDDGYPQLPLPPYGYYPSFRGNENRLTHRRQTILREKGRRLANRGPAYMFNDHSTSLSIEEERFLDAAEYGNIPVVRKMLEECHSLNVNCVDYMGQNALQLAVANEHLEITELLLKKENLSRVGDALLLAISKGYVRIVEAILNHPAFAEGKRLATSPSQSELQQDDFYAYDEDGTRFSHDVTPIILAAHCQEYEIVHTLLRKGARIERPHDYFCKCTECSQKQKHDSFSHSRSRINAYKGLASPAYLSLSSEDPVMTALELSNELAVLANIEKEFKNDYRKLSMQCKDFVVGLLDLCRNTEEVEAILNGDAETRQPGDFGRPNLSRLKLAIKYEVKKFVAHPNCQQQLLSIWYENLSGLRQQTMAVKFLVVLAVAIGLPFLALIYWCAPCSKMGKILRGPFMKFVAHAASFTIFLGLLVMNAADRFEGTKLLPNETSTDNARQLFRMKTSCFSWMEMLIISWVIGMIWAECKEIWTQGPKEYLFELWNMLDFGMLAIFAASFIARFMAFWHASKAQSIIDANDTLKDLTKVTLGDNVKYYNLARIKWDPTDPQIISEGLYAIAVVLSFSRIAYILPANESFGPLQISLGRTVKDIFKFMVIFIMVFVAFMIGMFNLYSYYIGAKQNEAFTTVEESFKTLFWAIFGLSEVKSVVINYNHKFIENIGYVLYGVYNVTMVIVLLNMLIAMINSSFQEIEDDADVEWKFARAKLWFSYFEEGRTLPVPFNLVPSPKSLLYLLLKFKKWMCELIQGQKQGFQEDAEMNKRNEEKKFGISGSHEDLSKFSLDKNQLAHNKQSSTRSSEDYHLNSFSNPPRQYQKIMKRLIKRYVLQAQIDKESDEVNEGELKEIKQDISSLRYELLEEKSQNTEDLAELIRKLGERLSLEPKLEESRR

[11] = target: Short transient receptor potential channel 6 (Mus musculus) (UniProt Q61143); experiment: activation of mouse TRPC6 channel, confirmation, selectivity assay for TRPC4 activator project, cell-based, HEK293, membrane potential dye, duplicate (AID 434950;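 active = membrane potential signal rise above negative control mean plus 3 SD in both duplicates, also active in the earlier TRPC4 screen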); settings: HEK293 TRPC6, membrane potential fluorescence, at 10 µM; hits give high values
[12] = target: Short transient receptor potential channel 6 (Mus musculus) (UniProt Q61143); experiment: TRPC6 potentiation by TRPC4 potentiator hits, confirmation, selectivity assay for TRPC4 potentiator project, HEK293 cells, membrane potential dye, duplicate (AID 434952;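 active = compound raising the membrane signal above positive-control mean plus 3 SD in both repeats, and a primary screen hit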); settings: HEK293 TRPC6, membrane potential dye fluorescence, at 10 µM; maximal acetylcholine added after compound unless noted
[13] = target: Short transient receptor potential channel 4 (Mus musculus) (UniProt Q9QUQ5); experiment: calcium flux activators in TRPC4/5HT1a cells, counter-screen for TRPC4 activator project, cell-based, second counter screen, HEK293 TRPC4/5HT1a, Fluo-4 (AID 434977;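 active = calcium signal rise above buffer-control mean plus 5 SD in both duplicates, and also a hit in the primary screen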); settings: Fluo-4 calcium flux, at 10 µM; hits give high values
[14] = calcium flux inhibitors in TRPC4/5HT1a cells, confirmation, counter-screen for TRPC4 inhibitor project, cell-based, second counter screen, HEK293 TRPC4/5HT1a, Fluo-4 (AID 434978;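 active = primary screen active whose calcium signal fell more than 3 SD beyond the full-serotonin control mean in both duplicate plates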;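 note: serotonin given first at submaximal then at maximal dose after compound preincubation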); settings: Fluo-4 calcium flux, at 10 µM; inhibition: hits give high values, serotonin added to trigger calcium flux unless noted; outcome: serotonin added to trigger calcium flux unless noted
[15] = system: TRPC4 (mouse), co-expressed with 5HT1a in HEK293; experiment: calcium flux potentiators in TRPC4/5HT1a cells, confirmation, counter-screen for TRPC4 potentiator project, cell-based, second counter screen, HEK293 TRPC4/5HT1a, Fluo-4 (AID 434979;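 active = signal rise over 3 SD above mean of control wells given weak agonist, in both repeats and first screen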); settings: Fluo-4 calcium flux, at 10 µM; outcome: serotonin added at its EC20 dose unless noted; potentiation: hits give high values, serotonin added at its EC20 dose unless noted
[16] = calcium flux activation in mu-opioid HEK293 cells, confirmation, counter-screen for TRPC4 activator project, cell-based, HEK293 mu-opioid receptor line (AID 449723;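 active = hit in primary screen, with calcium signal over 5 SD above buffer well mean in both duplicates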;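 note: counter screen cells carry the mu-opioid receptor alone and lack TRPC4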); settings: Fluo-4 calcium fluorescence, at 10 µM; hits give high values
[17] = calcium flux enhancement in mu-opioid HEK293 cells, confirmation, counter-screen for TRPC4 allosteric potentiator project, cell-based, HEK293 mu-opioid receptor line (AID 449724;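 active = calcium signal rise more than 3 SD above the low-dose agonist control mean, in both duplicate plates and the primary screen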); settings: Fluo-4 calcium flux, at 10 µM; compound added before EC20 DAMGO stimulus unless noted
[18] = target: Inward rectifier potassium channel 2 (Mus musculus) (UniProt P35561); experiment: mouse Kir2.1 channel blockers, retest, confirmation, cell-based, FluxOR thallium flux, duplicate (AID 2032;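 active = Primary-screen hit whose thallium flux fell at least 3 control SD below untreated wells in both duplicates, with normal baseline fluorescence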;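 note: 0% = blank wells without stimulus and 100% = stimulated no-compound controls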); settings: Kir2.1-expressing cells, FluxOR thallium flux fluorescence, at 10 µM; hits give low values
Inward rectifier potassium channel 2 (Mus musculus), sequence (P35561 whole entry, looked up): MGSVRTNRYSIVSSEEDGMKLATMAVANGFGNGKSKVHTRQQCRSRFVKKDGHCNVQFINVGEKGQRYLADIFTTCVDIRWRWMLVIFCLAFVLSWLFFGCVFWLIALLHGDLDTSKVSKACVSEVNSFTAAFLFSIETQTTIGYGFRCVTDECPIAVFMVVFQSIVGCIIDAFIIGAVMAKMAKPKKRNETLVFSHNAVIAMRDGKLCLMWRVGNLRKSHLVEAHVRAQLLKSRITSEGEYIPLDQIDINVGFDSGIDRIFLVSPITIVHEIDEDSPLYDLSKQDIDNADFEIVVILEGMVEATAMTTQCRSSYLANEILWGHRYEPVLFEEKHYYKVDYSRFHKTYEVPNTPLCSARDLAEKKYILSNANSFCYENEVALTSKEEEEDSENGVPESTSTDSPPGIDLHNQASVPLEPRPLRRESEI

[19] = nonspecific thallium flux effects in parental HEK293 cells, confirmation, counter-screen for Kir2.1 inhibitor project, cell-based, FluxOR thallium flux, duplicate, single concentration (AID 2105;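 active = dye signal at least 3 control SD above or below untreated wells in both duplicates, raw fluorescence within 3, either direction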;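 for FluxOR signal as % of negative control (100 = no effect): percent is based on the flux ratio of peak minus minimum fluorescence over baseline F0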); settings: FluxOR thallium flux fluorescence, at 10 µM; 0% = unstimulated blank wells
[20] = target: Short transient receptor potential channel 6 (Mus musculus) (UniProt Q61143); experiment: mouse TRPC6 channel inhibitors, confirmation, HEK293 cells, membrane potential dye, duplicate (AID 488960;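 active = fluorescence ratio falls more than 5 SD below the full-stimulation control mean, in both duplicate runs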); settings: ACh-evoked depolarization, at 10 µM; hits give high values

Oc1c(Br)cc(Br)cc1CN1CCN(Cc2ccccc2)CC1
inactive: outcome [1] | outcome [2] | outcome [3] | outcome [5] | outcome [6] | outcome [7] | outcome [8] | outcome [9] | outcome [10] inactive [setting not given] | outcome [11] | outcome [12] inactive [setting not given] | outcome [13] | outcome [14] inactive [setting not given] | outcome [16] | outcome [17] inactive [setting not given]
active: potentiation [4] 44% | potentiation [15] 20.2% [hits give high values]

CCNc1cc(N2CCNCC2)ccc1[N+](=O)[O-]
active: potentiation [3] 35% | potentiation [4] 19% | potentiation [15] 17.7%
inactive: outcome [1] | outcome [2] | outcome [5] | outcome [6] | outcome [7] | outcome [8] | outcome [9] | outcome [10] | outcome [11] | outcome [12] | outcome [13] | outcome [14] | outcome [16] | outcome [17]

CCc1ccc(OCCCN=C(C)c2c(O)n(C)c(=O)n(C)c2=O)cc1
active: potentiation [15] 13.7% [hits give high values]
inactive: outcome [1] | outcome [2] | outcome [3] | outcome [4] | outcome [5] | outcome [6] | outcome [7] | outcome [8] | outcome [9] | outcome [10] inactive [setting not given] | outcome [11] | outcome [12] inactive [setting not given] | outcome [13] | outcome [14] inactive [setting not given] | outcome [16] | outcome [17] inactive [setting not given]

CN1CCN(Cc2cc(=O)n3ccsc3n2)CC1
inactive: outcome [1] | outcome [2] | outcome [3] | outcome [4] | outcome [5] | outcome [6] | outcome [7] | outcome [8] | outcome [9] | outcome [10] | outcome [11] | outcome [12] | outcome [13] | outcome [14] | outcome [16] | outcome [17]
active: potentiation [15] 20%

Cc1ccc(-c2cc(-c3ccccc3)cc(-c3ccccc3)[n+]2-c2ccccc2)cc1
inactive: outcome [1] | outcome [2] | outcome [3] | outcome [5] | outcome [6] | outcome [7] | outcome [8] | outcome [9] | outcome [10] | outcome [11] | outcome [12] | outcome [13] | outcome [14] | outcome [16] | outcome [17]
active: potentiation [4] 18% | potentiation [15] 9.63%

COC(=O)C(O)(c1ccc(NC(=S)NC(=O)c2ccc(Cl)cc2Cl)c(C)c1)C(F)(F)F (stereo not drawn)
active: potentiation [4] 18% | potentiation [15] 24.2%
inactive: outcome [1] | outcome [2] | outcome [3] | outcome [5] | outcome [6] | outcome [7] | outcome [8] | outcome [9] | outcome [10] | outcome [11] | outcome [12] | outcome [13] | outcome [14] | outcome [16] | outcome [17]

COc1ccc(C[C@@H]2c3cc(O)c(OC)cc3CCN2C)cc1O
inactive: outcome [1] | outcome [2] | outcome [3] | outcome [4] | outcome [5] | outcome [6] | outcome [7] | outcome [8] | outcome [9] | outcome [10] | outcome [11] | outcome [12] | outcome [13] | outcome [14] | outcome [15] | outcome [16] | outcome [17]

CCn1ccnc1CN1CCCC(C(=O)c2cccc(C(F)(F)F)c2)C1 (stereo not drawn)
inactive: outcome [1] | outcome [2] | outcome [3] | outcome [4] | outcome [5] | outcome [6] | outcome [7] | outcome [8] | outcome [9] | outcome [10] | outcome [11] | outcome [12] | outcome [13] | outcome [14] | outcome [15] | outcome [16] | outcome [17]

Clc1ccc(OCC#CCN2CCCC2)cc1
inactive: outcome [1] | outcome [2] | outcome [4] | outcome [5] | outcome [6] | outcome [7] | outcome [8] | outcome [9] | outcome [10] | outcome [11] | outcome [12] | outcome [13] | outcome [14] | outcome [16] | outcome [17]
active: potentiation [3] 30% | potentiation [15] 26%

COC(=O)C(Cc1ccc(N(CCCl)CCCl)cc1)N=Cc1ccccc1O (stereo not drawn)
inactive: outcome [1] | outcome [2] | outcome [3] | outcome [4] | outcome [5] | outcome [6] | outcome [7] | outcome [8] | outcome [9] | outcome [10] | outcome [11] | outcome [12] | outcome [13] | outcome [14] | outcome [15] | outcome [16] | outcome [17]

Clc1ccc(N2CCNCC2)nn1
inactive: outcome [1] | outcome [2] | outcome [4] | outcome [5] | outcome [6] | outcome [7] | outcome [8] | outcome [9] | outcome [10] | outcome [11] | outcome [12] | outcome [13] | outcome [14] | outcome [16] | outcome [17]
active: potentiation [3] 14% | potentiation [15] 16.3%

CN1CCN(c2cccc3c2C(=O)c2ccccc2C3=O)CC1
active: potentiation [3] 16% | potentiation [4] 8%
inactive: outcome [1] | outcome [2] | outcome [5] | outcome [6] | outcome [7] | outcome [8] | outcome [9] | outcome [10] | outcome [11] | outcome [12] | outcome [13] | outcome [14] | outcome [15] | outcome [16] | outcome [17]

COc1ccc(Br)cc1CNCCc1cccc(Cl)c1
inactive: outcome [19]
active: Tl flux remaining, % of negative control (hits give low values) [18] 15.5%

CNCC(O)c1cc(F)c(OCc2ccccc2)c(OCc2ccccc2)c1F (stereo not drawn)
active: Tl flux remaining, % of negative control (hits give low values) [18] 34.5% | FluxOR signal as % of negative control (100 = no effect) [19] 74%

CCOc1cccc(=NC2CCCCC2)c2c(C)[nH]c(C)c12
active: Tl flux remaining, % of negative control (hits give low values) [18] 46.5%
inactive: outcome [19] | outcome [20]

Cc1c(P(=S)(c2ccccc2)c2ccccc2)[n+]2ccccc2n1C
inactive: outcome [1] | outcome [2] | outcome [3] | outcome [4] | outcome [5] | outcome [6] | outcome [7] | outcome [8] | outcome [9] | outcome [10] | outcome [11] | outcome [12] | outcome [13] | outcome [14] | outcome [15] | outcome [16] | outcome [17]
